Laboratory results as given in PubChem BioAssay (EPA / NIEHS).
Active and inactive are the calls of the source. How the source made its calls: active means hit-call score of the fitted dose curve at least 0.9, where 1 is the maximum; inactive means score below 0.9.

Experiments:
[1] = APR_HepG2_P-H2AX_72hr: Apredica 72-hour HepG2 Assay for H2AX Phosphorylation (AID 2282916); details: imaging, actives raise or lower the signal;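 further: phospho-histone H2A.x immunostain intensity per cell marking DNA damage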
Summary of the method: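 Readout: phospho-H2A.x immunofluorescence (FITC secondary) plus Hoechst nuclear stain, high-content imaging at 20x, six fields/well. HepG2, 72 hr compound exposure, 0.39–200 uM, final DMSO 0.5% v/v. Gain or loss fitted relative to DMSO baseline.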

[2] = APR_HepG2_MitoMembPot_72hr: Apredica 72-hour HepG2 Assay for Mitochondrial Membrane Potential (AID 2282917); details: imaging, actives raise or lower the signal
Summary of the method: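 HepG2 cells dosed 72 hr with compound at 0.39–200 uM in duplicate, 0.5% v/v DMSO final. Mitochondria stained with 250 nM MitoTracker Red CMXRos for 30 min before formaldehyde fixation, imaged by high-content fluorescence; bidirectional fit versus DMSO.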

[3] = APR_HepG2_MitoticArrest_72hr: Apredica 72-hour HepG2 Assay for Mitotic Arrest (AID 2282918); details: high-content imaging, actives raise or lower the signal
Summary of the method: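 HepG2 cells treated 72 h at 0.39–200 uM, 0.5% DMSO final; formaldehyde-fixed, stained with Hoechst 33342 and phospho-histone H3 antibody, imaged by high-content fluorescence; bidirectional fit versus DMSO.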

[4] = APR_HepG2_MicrotubuleCSK_72hr: Apredica 72-hour HepG2 Assay for Microtubule CSK Stabilty (AID 2282919); details: HepG2 microtubule cytoskeleton, high-content imaging, actives raise or lower the signal
Summary of the method: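 HepG2, 72 hr cmpd exposure, 0.39–200 uM (10 pts, duplicate), 0.5% DMSO. 3.7% formaldehyde fix, 0.5% Triton perm, anti-alpha-tubulin/Cy5 plus Hoechst. HCS fluorescence intensity; bidirectional fit vs DMSO baseline; taxol as positive control.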

[5] = APR_HepG2_P-H2AX_24hr: Apredica 24-hour HepG2 Assay for H2AX Phosphorylation (AID 2282920); details: high-content imaging, actives raise or lower the signal
Summary of the method: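 HepG2 cells dosed 24 h at 0.39–200 uM (10 points, duplicate, 0.5% DMSO final). Formaldehyde-fixed and permeabilized, then immunostained for phospho-H2A.x with Hoechst. Fluorescence quantified by high-content imaging, fitted bidirectionally versus DMSO.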

[6] = APR_HepG2_StressKinase_24hr: Apredica 24-hour HepG2 Assay for Stress Kinase (AID 2282922); details: HepG2 stress kinase (phospho-c-Jun) imaging, actives raise or lower the signal
Summary of the method: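 Read-out: phospho-c-Jun immunofluorescence (Cy3 secondary) quantified by high-content imaging at 20x, nuclei defined by Hoechst 33342. Human HepG2 liver cells dosed 24 hr, 0.39–200 uM, DMSO 0.5% v/v; gain or loss of signal fitted relative to DMSO.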

[7] = APR_HepG2_MitoMass_72hr: Apredica 72-hour HepG2 Assay for Mitochondrial Mass (AID 2282924); details: high-content imaging, actives raise or lower the signal;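 further: MitoTracker Red CMXRos stain intensity per cell imaged as mitochondrial mass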
Summary of the method: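 Read-out: MitoTracker Red fluorescence intensity from automated imaging (20x, six fields per well) in human HepG2 liver cells. Dosing ran 72 hr, 0.39–200 uM, 0.5% DMSO; bidirectional curve fitting versus DMSO baseline.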

[8] = APR_HepG2_StressKinase_72hr: Apredica 72-hour HepG2 Assay for Stress Kinase (AID 2282921); details: HepG2 stress kinase (phospho-c-Jun) imaging, actives raise or lower the signal
Summary of the method: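 Phospho-c-Jun immunofluorescence measured by high-content imaging at 20x, six fields per well; bidirectional curve fitting against DMSO as baseline. Dosing: 0.39–200 uM, 72 h, 0.5% DMSO final.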

[9] = APR_HepG2_p53Act_72hr: Apredica 72-hour HepG2 Assay for p53 Activation (AID 2282923); details: high-content imaging, actives raise or lower the signal;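 further: average cellular p53 protein immunofluorescence intensity in HepG2 cells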
Summary of the method: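 Readout: p53 immunofluorescence quantified by automated high-content imaging at 20x, six fields per well, nuclei located via Hoechst. Dosing ran 72 hr over ten concentrations from 0.39 to 200 uM; bidirectional curve fitting against DMSO baseline.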

[10] = APR_HepG2_NuclearSize_72hr: Apredica 72-hour HepG2 Assay for Nuclear Size (AID 2282925); details: high-content imaging, actives raise or lower the signal
Summary of the method: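 Read-out: nuclear diameter from Hoechst 33342 images (ArrayScan, 20x, six fields/well), via cell-cycle image analysis. HepG2 were dosed 0.39–200 uM for 72 hr in 0.5% DMSO. Bidirectional fit relative to DMSO.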

Measured: AC50

CC(=O)CC(c1ccccc1)c1c(O)c2ccccc2oc1=O (stereo not given)
inactive: [1] | [2] | [3] | [4] | [5] | [6] | [7]

CCc1cc(C2=C(C(=O)O)N(c3ccccc3C(F)(F)F)S(=O)(=O)c3ccccc32)cc2c1OCO2
inactive: [1] | [2] | [3] | [4] | [5] | [8] | [6] | [9] | [7] | [10]

O=Cc1ccccc1C=O
inactive: [1] | [2] | [3] | [4] | [5] | [6] | [7] | [10]

CC(COCC(C)OC(=O)c1ccccc1)OC(=O)c1ccccc1 (stereo not given)
inactive: [1] | [2] | [3] | [4] | [5] | [6] | [7]

CCCCc1nc2cccnc2n1Cc1ccc(-c2ccccc2-c2nnn[nH]2)cc1
active: [3] 67.1 µM | [4] 94.4 µM | [5] 48.6 µM | [7] 118 µM
inactive: [1] | [2] | [6] | [9] | [10]

CC(=O)O[C@]1(C(C)=O)CC[C@H]2[C@@H]3C=C(Cl)C4=CC(=O)[C@@H]5C[C@@H]5[C@]4(C)[C@H]3CC[C@@]21C
inactive: [1] | [2] | [3] | [4] | [5] | [6] | [7]

O=NO
inactive: [1] | [2] | [3] | [4] | [5] | [6] | [7] | [10]

Cc1occc(=O)c1O
inactive: [1] | [2] | [3] | [4] | [5] | [8] | [6] | [7]

CC(=O)OCC(COC(C)=O)OC(C)=O
inactive: [1] | [2] | [3] | [4] | [5] | [6] | [7] | [10]

O=C1O[C@H]([C@H](O)CO)C(O)=C1O
inactive: [1] | [2] | [3] | [5] | [6] | [9] | [7] | [10]

O=C1NC(=O)C(c2ccccc2)(c2ccccc2)N1
inactive: [1] | [2] | [3] | [5] | [8] | [6] | [7]

O=C1CCCCC1
inactive: [1] | [2] | [3] | [5] | [6] | [7]

O=C(O)c1cccnc1
active: [3] 116 µM
inactive: [2] | [4] | [5] | [8] | [6] | [7]

CN(C)C(=O)NC1(c2ccccc2)CCN(CCC[C@]2(c3ccc(Cl)c(Cl)c3)CCCN(C(=O)c3ccccc3)C2)CC1
active: [1] 15.1 µM | [2] 25.4 µM | [3] 9.82 µM | [5] 22.5 µM | [9] 10.3 µM
inactive: [6] | [7] | [10]

CN(C)C(=O)NC1(c2ccccc2)CCN(CC[C@@]2(c3ccc(F)c(F)c3)CN(C(=O)c3ccccc3)CCO2)CC1
active: [3] 86 µM | [4] 82.9 µM | [8] 104 µM | [9] 97.7 µM
inactive: [2] | [5] | [6] | [7]

CC(C)OC(=O)C(C)(C)Oc1ccc(C(=O)c2ccc(Cl)cc2)cc1
inactive: [1] | [2] | [3] | [5] | [8] | [6] | [7]

CC(=O)O
inactive: [8] | [6]
active: [1] 92 µM | [2] 100 µM | [3] 92.8 µM | [5] 66.4 µM | [7] 0.0355 µM

O=C(N[C@@H](c1ccccc1)[C@@H]1CCCCN1)c1cccc(C(F)(F)F)c1Cl
active: [1] 6.64 µM | [3] 9.47 µM | [5] 14.3 µM | [7] 34.3 µM
inactive: [2] | [8] | [6] | [10]

CCCCC(CC)CO (stereo not given)
inactive: [1] | [2] | [3] | [5] | [6] | [9] | [7] | [10]

CCCCCCC(CCCCCCCCCCC(=O)OCC(COC(C)=O)OC(C)=O)OC(C)=O (stereo not given)
inactive: [1] | [2] | [5] | [8] | [6] | [9] | [7]
active: [3] 39.8 µM

CCCCOC(=O)CCCCC(=O)OCCCC
inactive: [2] | [3] | [4] | [5] | [8] | [6] | [7]

CCCC[C@H]1CN(CC2CCOCC2)C(=O)OC12CCN(C1(C)CCN(C(=O)c3c(C)ncnc3C)CC1)CC2
inactive: [2] | [3] | [4] | [5] | [8] | [6] | [9] | [7] | [10]
